Key:
Experiment in all cases: DAPPL (digital affinity profiling via proximity ligation, sequencing); 10 mM Tris-HCl pH 7.5, 50 mM NaCl, 1 mM DTT, 4% glycerol, room temperature, 30 min; GST-TFs on glutathione beads, 16-mer random dsDNA library, 0.1% formaldehyde crosslink after washing; high values mean tight binding
FLI1 = target: T1, FLI1 (Homo sapiens, UniProt Q01543 1-452); conditions: protein: recombinant; tags: N-terminal GST; dsDNA, one strand shown
T1 sequence: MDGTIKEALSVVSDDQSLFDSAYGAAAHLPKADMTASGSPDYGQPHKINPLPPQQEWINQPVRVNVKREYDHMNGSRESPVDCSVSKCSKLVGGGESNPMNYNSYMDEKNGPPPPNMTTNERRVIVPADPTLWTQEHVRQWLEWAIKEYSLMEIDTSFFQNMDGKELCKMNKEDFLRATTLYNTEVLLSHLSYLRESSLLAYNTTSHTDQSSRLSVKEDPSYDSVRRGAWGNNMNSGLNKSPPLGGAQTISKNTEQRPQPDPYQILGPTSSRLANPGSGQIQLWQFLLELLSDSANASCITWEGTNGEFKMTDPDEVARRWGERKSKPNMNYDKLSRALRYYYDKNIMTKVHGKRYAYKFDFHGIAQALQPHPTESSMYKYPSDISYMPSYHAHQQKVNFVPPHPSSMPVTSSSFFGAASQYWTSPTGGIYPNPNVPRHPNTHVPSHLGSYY
How it was run: (§1)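 Pools were built from human transcription factors expressed in yeast as GST fusions, captured on glutathione beads and DNA-barcoded, along with a tag-only sample. Incubation with 200 nmole of a 16-mer random double-stranded DNA library lasted 30 min at room temperature in Tris/NaCl/DTT/glycerol buffer, and was followed by washing, 0.1% formaldehyde crosslinking, proximity ligation, PCR amplification and Illumina NextSeq500 sequencing. Binding signal is the quotient of each hexamer's read frequency for a factor and its frequency for the tag-only sample.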

ELK1 = target: T2, ELK1 (Homo sapiens, UniProt P19419 1-428); conditions: protein: recombinant; tags: N-terminal GST; dsDNA, one strand shown
T2 sequence: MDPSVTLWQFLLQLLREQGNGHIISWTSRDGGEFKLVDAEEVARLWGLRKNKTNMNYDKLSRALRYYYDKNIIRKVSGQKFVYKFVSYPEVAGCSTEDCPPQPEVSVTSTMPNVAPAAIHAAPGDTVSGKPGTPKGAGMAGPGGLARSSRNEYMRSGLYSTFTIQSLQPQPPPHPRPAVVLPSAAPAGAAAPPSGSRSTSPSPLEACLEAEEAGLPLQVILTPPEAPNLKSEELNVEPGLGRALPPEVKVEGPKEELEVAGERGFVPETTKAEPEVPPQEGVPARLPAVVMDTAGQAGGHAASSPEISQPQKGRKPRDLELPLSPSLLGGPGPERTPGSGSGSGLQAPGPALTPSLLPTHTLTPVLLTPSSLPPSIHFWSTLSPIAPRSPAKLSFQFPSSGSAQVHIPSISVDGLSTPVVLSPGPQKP
How it was run: as §1

GABPA = target: T3, GABPA (Homo sapiens, UniProt Q06546 1-454); conditions: protein: recombinant; tags: N-terminal GST; dsDNA, one strand shown
T3 sequence: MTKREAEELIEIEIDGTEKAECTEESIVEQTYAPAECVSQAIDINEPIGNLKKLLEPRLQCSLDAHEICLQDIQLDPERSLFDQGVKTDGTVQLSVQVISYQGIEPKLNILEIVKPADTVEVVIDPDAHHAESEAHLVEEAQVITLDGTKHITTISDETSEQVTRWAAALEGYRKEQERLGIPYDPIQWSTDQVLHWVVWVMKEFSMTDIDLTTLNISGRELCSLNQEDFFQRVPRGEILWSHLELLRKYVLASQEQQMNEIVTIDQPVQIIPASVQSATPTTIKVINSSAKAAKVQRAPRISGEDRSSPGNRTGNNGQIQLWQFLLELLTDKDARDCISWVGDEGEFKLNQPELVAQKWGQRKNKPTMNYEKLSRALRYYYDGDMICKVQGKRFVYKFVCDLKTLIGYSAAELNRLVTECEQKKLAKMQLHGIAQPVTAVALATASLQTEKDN
How it was run: as §1

ERG = target: T4, ERG (Homo sapiens, UniProt P11308 1-479); conditions: protein: recombinant; tags: N-terminal GST; dsDNA, one strand shown
T4 sequence: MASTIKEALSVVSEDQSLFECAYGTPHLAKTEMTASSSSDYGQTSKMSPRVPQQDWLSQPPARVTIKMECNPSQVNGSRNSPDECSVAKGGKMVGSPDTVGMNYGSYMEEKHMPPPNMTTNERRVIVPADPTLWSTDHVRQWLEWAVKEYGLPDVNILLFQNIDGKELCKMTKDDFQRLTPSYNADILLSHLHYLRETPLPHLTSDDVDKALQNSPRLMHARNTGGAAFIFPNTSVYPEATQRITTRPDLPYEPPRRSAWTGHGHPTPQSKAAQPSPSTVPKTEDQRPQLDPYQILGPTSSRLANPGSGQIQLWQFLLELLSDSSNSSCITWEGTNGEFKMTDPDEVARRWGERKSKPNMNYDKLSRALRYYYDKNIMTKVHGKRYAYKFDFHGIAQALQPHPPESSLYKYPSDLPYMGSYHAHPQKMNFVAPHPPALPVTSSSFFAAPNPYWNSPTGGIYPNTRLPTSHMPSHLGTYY
How it was run: as §1

ELF1 = ELF1 (Homo sapiens, UniProt P32519 1-619); conditions: protein: recombinant; tags: N-terminal GST; dsDNA, one strand shown
How it was run: as §1

EHF = target: T5, EHF (Homo sapiens, UniProt Q9NZC4 1-300); conditions: protein: recombinant; tags: N-terminal GST; dsDNA, one strand shown
T5 sequence: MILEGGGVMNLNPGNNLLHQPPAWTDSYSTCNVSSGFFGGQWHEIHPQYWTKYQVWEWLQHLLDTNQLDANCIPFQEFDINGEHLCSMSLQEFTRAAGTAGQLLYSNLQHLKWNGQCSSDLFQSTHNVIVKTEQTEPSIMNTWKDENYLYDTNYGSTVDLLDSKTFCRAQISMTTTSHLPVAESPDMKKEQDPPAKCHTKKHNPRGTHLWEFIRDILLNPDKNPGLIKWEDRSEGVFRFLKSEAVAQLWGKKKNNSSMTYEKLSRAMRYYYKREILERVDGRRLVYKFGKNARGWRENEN
How it was run: as §1

SPI1 = SPI1 (Homo sapiens, UniProt P17947 1-270); conditions: protein: recombinant; tags: N-terminal GST; dsDNA, one strand shown
How it was run: as §1

SPIB = SPIB (Homo sapiens, UniProt Q01892 1-262); conditions: protein: recombinant; tags: N-terminal GST; dsDNA, one strand shown
How it was run: as §1

ELK3 = target: T6, ELK3 (Homo sapiens, UniProt P41970 1-407); conditions: protein: recombinant; tags: N-terminal GST; dsDNA, one strand shown
T6 sequence: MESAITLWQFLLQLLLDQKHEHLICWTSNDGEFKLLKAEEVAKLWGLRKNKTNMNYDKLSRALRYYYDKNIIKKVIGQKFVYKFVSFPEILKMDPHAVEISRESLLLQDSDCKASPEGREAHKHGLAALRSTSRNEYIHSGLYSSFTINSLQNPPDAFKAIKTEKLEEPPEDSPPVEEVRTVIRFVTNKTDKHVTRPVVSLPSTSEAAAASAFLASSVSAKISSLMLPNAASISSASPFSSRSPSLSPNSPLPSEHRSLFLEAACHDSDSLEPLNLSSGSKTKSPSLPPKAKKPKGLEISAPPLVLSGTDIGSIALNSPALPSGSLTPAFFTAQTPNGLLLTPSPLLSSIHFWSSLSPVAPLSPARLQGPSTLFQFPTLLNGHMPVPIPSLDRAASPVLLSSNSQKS
How it was run: as §1

FEV = target: T7, FEV (Homo sapiens, UniProt Q99581 1-238); conditions: protein: recombinant; tags: N-terminal GST; dsDNA, one strand shown
T7 sequence: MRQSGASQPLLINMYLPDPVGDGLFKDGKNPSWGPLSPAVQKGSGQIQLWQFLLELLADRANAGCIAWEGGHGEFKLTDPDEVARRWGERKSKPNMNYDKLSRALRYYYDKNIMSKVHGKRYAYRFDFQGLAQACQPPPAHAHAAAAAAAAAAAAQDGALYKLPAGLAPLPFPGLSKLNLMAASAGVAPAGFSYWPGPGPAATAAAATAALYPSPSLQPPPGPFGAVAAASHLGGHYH
How it was run: as §1

ETV5 = ETV5 (Homo sapiens, UniProt P41161 1-510); conditions: protein: recombinant; tags: N-terminal GST; dsDNA, one strand shown
How it was run: as §1

HSF1 = HSF1 (Homo sapiens, UniProt Q00613 1-529); conditions: protein: recombinant; tags: N-terminal GST; chain copies: 3; dsDNA, one strand shown
How it was run: as §1

SPIC = target: T8, SPIC (Homo sapiens, UniProt Q8N5J4 1-248); conditions: protein: recombinant; tags: N-terminal GST; dsDNA, one strand shown
T8 sequence: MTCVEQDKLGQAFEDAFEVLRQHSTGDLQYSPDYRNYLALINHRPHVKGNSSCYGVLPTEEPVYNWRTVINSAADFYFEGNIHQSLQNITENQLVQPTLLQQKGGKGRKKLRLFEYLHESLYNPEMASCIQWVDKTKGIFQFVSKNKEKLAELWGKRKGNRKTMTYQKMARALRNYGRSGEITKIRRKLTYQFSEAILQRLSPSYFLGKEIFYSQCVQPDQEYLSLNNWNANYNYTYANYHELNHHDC
How it was run: as §1

ELF4 = ELF4 (Homo sapiens, UniProt Q99607 1-663); conditions: protein: recombinant; tags: N-terminal GST; dsDNA, one strand shown
How it was run: as §1

ELK4 = target: T9, ELK4 (Homo sapiens, UniProt P28324-2 1-405); conditions: protein: recombinant; tags: N-terminal GST; dsDNA, one strand shown
T9 sequence: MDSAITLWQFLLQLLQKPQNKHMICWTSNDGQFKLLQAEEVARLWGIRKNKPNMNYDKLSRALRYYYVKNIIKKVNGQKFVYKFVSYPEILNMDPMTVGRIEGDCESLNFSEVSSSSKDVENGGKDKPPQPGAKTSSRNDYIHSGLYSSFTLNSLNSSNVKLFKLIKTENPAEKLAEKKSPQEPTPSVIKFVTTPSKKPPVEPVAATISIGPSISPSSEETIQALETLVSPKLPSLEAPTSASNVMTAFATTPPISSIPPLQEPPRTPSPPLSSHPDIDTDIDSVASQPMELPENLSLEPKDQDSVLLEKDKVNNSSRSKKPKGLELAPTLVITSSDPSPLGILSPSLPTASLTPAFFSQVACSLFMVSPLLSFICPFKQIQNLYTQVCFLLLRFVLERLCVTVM
How it was run: as §1

ETV2 = target: T10, ETV2 (Homo sapiens, UniProt O00321 1-342); conditions: protein: recombinant; tags: N-terminal GST; dsDNA, one strand shown
T10 sequence: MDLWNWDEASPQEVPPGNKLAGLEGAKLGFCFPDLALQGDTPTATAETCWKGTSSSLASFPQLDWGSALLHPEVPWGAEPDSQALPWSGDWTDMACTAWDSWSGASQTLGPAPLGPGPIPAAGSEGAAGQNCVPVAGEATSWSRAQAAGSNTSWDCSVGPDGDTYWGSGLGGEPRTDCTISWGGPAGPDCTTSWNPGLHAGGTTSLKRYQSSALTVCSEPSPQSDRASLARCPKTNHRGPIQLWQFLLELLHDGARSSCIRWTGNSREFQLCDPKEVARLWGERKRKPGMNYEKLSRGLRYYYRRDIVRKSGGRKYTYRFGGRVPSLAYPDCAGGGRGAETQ
How it was run: as §1

ELF3 = target: T11, ELF3 (Homo sapiens, UniProt P78545 1-371); conditions: protein: recombinant; tags: N-terminal GST; dsDNA, one strand shown
T11 sequence: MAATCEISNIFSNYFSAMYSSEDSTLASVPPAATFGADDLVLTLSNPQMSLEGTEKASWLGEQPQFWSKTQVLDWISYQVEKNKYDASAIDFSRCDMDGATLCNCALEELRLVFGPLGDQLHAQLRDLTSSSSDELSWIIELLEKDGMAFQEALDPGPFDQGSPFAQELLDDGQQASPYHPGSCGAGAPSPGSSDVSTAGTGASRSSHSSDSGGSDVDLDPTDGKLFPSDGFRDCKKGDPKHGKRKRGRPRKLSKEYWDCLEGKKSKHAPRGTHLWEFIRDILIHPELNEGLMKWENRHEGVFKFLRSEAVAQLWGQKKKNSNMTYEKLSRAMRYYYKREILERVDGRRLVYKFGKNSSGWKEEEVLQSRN
How it was run: as §1

ETV1 = ETV1 (Homo sapiens, UniProt P50549 1-477); conditions: protein: recombinant; tags: N-terminal GST; dsDNA, one strand shown
How it was run: as §1

Sequence of ETV5 (P41161 whole entry): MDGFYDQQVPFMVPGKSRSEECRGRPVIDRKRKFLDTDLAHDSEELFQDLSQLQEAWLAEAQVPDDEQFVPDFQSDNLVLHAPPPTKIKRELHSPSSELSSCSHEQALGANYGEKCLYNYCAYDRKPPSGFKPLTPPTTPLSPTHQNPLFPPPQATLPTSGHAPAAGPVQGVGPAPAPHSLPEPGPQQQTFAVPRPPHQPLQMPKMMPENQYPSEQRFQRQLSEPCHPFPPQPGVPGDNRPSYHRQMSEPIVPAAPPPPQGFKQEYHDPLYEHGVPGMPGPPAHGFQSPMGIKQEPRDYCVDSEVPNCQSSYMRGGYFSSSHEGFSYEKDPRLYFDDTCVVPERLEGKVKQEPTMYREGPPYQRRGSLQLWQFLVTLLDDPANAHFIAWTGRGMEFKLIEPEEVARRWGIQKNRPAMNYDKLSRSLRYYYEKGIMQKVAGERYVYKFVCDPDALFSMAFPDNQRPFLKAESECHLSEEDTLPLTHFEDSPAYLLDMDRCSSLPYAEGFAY
Sequence of HSF1 (Q00613 whole entry): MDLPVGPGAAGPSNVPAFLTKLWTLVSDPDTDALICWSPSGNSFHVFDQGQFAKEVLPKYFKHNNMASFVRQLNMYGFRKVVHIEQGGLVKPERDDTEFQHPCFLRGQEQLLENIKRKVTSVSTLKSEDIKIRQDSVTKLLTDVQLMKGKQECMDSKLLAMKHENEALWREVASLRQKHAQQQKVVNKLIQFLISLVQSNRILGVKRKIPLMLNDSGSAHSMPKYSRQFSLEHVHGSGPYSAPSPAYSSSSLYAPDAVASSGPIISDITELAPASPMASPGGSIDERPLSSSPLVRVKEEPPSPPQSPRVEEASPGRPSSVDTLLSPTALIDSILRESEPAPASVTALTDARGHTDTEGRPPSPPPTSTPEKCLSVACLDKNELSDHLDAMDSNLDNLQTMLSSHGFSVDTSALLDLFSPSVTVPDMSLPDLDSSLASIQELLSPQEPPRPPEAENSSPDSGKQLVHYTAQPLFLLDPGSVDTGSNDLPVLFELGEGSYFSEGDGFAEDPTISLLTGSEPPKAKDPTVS
Sequence of SPIB (Q01892 whole entry): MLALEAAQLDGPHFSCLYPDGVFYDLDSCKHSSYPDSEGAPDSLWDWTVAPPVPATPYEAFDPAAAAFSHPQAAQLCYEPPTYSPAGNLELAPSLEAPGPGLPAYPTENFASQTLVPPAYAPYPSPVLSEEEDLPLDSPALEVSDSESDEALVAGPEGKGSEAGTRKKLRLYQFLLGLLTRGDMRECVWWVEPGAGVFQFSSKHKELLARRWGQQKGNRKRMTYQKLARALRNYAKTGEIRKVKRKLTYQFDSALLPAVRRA
Sequence of ELF4 (Q99607 whole entry): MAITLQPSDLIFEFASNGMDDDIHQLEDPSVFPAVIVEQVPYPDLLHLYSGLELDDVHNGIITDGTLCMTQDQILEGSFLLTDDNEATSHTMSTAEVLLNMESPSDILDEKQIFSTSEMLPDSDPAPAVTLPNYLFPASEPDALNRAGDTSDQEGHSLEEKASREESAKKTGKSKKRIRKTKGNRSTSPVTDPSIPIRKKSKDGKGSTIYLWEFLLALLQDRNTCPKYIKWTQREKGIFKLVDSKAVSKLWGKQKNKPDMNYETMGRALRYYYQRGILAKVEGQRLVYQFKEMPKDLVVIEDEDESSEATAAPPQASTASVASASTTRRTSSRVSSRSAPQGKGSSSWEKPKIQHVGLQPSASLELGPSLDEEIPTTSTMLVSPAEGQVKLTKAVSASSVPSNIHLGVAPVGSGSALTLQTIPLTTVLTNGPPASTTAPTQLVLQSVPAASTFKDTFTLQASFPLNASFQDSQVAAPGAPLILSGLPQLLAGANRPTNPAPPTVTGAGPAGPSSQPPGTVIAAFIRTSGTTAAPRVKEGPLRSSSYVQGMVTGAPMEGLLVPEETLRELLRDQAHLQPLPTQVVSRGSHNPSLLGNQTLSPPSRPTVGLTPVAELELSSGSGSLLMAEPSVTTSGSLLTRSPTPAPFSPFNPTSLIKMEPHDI
Sequence of ELF1 (P32519 whole entry): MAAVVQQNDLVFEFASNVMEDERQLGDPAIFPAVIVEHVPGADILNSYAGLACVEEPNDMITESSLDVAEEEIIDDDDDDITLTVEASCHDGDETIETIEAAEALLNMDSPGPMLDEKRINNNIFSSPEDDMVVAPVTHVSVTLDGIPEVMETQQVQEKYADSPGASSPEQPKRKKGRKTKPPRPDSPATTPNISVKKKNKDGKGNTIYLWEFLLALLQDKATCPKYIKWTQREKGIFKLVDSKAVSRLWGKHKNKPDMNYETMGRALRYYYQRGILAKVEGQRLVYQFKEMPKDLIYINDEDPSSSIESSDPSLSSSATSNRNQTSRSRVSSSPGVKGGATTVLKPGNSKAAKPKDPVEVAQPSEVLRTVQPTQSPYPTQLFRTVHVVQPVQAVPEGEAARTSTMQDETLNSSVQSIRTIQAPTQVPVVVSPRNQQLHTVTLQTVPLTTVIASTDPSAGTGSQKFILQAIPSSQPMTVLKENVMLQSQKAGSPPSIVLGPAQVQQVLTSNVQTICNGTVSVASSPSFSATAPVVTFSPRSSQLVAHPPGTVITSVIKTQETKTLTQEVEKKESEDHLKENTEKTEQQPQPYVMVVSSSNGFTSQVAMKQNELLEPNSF
Sequence of ETV1 (P50549 whole entry): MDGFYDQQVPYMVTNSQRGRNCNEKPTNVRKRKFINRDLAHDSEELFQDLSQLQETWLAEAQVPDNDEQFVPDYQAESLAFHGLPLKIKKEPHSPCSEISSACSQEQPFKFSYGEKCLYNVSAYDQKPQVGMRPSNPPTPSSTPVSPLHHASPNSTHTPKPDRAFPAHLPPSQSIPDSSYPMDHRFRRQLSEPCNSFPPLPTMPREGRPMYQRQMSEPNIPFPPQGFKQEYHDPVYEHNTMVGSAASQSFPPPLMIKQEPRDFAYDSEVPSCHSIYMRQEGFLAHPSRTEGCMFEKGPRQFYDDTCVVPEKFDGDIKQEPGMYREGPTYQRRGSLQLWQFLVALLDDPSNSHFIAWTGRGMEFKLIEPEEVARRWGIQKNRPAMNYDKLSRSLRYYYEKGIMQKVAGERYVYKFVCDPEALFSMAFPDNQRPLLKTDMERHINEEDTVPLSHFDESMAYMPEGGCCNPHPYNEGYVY

Sequence: GGCACT
- binding signal (FLI1): 1.24 fold enrichment (6-mer frequency, TF over GST control)
- binding signal (ELK1): 1.21 fold enrichment (6-mer frequency, TF over GST control)
- binding signal (GABPA): 1.28 fold enrichment (6-mer frequency, TF over GST control)
- binding signal (ERG): 1.22 fold enrichment (6-mer frequency, TF over GST control)
- binding signal (ELF1): 1.22 fold enrichment (6-mer frequency, TF over GST control)
- binding signal (EHF): 1.33 fold enrichment (6-mer frequency, TF over GST control)
- binding signal (SPI1): 1.35 fold enrichment (6-mer frequency, TF over GST control)
- binding signal (SPIB): 1.35 fold enrichment (6-mer frequency, TF over GST control)
- binding signal (ELK3): 1.27 fold enrichment (6-mer frequency, TF over GST control)
- binding signal (FEV): 1.46 fold enrichment (6-mer frequency, TF over GST control)
- binding signal (ETV5): 1.32 fold enrichment (6-mer frequency, TF over GST control)
- binding signal (HSF1): 1.03 fold enrichment (6-mer frequency, TF over GST control)
- binding signal (SPIC): 1.24 fold enrichment (6-mer frequency, TF over GST control)
- binding signal (ELF4): 1.26 fold enrichment (6-mer frequency, TF over GST control)
- binding signal (ELK4): 1.28 fold enrichment (6-mer frequency, TF over GST control)
- binding signal (ETV2): 1.19 fold enrichment (6-mer frequency, TF over GST control)
- binding signal (ELF3): 1.29 fold enrichment (6-mer frequency, TF over GST control)
- binding signal (ETV1): 1.38 fold enrichment (6-mer frequency, TF over GST control)
